Results from PubChem BioAssay AID1159580 (chemical genetic matrix, 2015).
Screen size: about 5,500 compounds; about 2,000 (36%) were called active. Roughly 18% stayed inconclusive and do not appear here. Cut-off read from the data, not from the text of the source: active = normalized growth mostly below about 0.91 (no sharp cut-off); inconclusive = no clear call, values can overlap the other calls; inactive = mostly above about 0.92. The list shows a part of the results.

Test: chemical genetic growth profiling, strain panel (AID 1159580);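 note: tested at 20 µM; growth read once vehicle control cultures reached saturation at 30 °C; 1 = growth at the plate median or of vehicle wells; lower values mean less growth of the strain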
Details: S. cerevisiae deletion strains, growth OD

Measured: normalized growth

CNNC
inactive: locus YAL013W, strain DEP1, stronger effect = lower value 1.01 | locus YAL021C, strain ccr4, stronger effect = lower value 1.01 | locus YAL026C, strain drs2, stronger effect = lower value 1.02 | locus YAL030W, strain snc1, stronger effect = lower value 1.02 | locus YBL061C, strain skt5, stronger effect = lower value 1 | locus YBR009C, strain hhf1, stronger effect = lower value 1.01 | locus YBR021W, strain FUR4, stronger effect = lower value 1.04 | locus YBR023C, strain chs3, stronger effect = lower value 1 | locus YBR171W, strain sec66, stronger effect = lower value 0.995 | locus YBR229C, strain ROT2, stronger effect = lower value 1.01 | locus YBR231C, strain swc5, stronger effect = lower value 1.01 | locus YBR279W, strain paf1, stronger effect = lower value 1.02 | locus YCL011C, strain gbp2, stronger effect = lower value 1.01 | locus YCL016C, strain dcc1, stronger effect = lower value 1.04 | locus YCL029C, strain bik1, stronger effect = lower value 1.01 | locus YCL069W, strain vba3, stronger effect = lower value 1.01 | locus YCR088W, strain abp1, stronger effect = lower value 1.01 | locus YDL005C, strain med2, stronger effect = lower value 0.987 | locus YDL035C, strain GPR1, stronger effect = lower value 1.02 | locus YDL040C, strain nat1, stronger effect = lower value 1 | locus YDL074C, strain BRE1, stronger effect = lower value 1.07 | locus YDL101C, strain DUN1, stronger effect = lower value 1.03 | locus YDL134C, strain PPH21, stronger effect = lower value 1.02 | locus YDL185W, strain tfp1, stronger effect = lower value 1.01 | locus YDL192W, strain arf1, stronger effect = lower value 0.995 | locus YDR001C, strain nth1, stronger effect = lower value 1.02 | locus YDR069C, strain doa4, stronger effect = lower value 1.02 | locus YDR101C, strain arx1, stronger effect = lower value 0.989 | locus YDR137W, strain rgp1, stronger effect = lower value 1.04 | locus YDR150W, strain NUM1, stronger effect = lower value 1 | locus YDR159W, strain sac3, stronger effect = lower value 0.991 | locus YDR162C, strain NBP2, stronger effect = lower value 1.03 | locus YDR195W, strain ref2 0.981 | locus YDR297W, strain sur2, stronger effect = lower value 1 | locus YDR318W, strain mcm21, stronger effect = lower value 0.997 | locus YDR334W, strain swr1, stronger effect = lower value 1.01 | locus YDR335W, strain msn5, stronger effect = lower value 1.01 | locus YDR388W, stronger effect = lower value 0.994 | locus YDR392W, strain spt3, stronger effect = lower value 1.01 | locus YDR502C, strain sam2, stronger effect = lower value 1.01 | locus YEL003W, strain gim4, stronger effect = lower value 1.01 | locus YEL037C, strain rad23, stronger effect = lower value 1.02 | locus YEL061C, strain CIN8 (second series), stronger effect = lower value 1.01 | locus YEL061C, strain CIN8, stronger effect = lower value 1.01 | locus YER015W, strain faa2, stronger effect = lower value 1.01 | locus YER016W, strain bim1, stronger effect = lower value 1.01 | locus YER110C, stronger effect = lower value 0.996 | locus YER111C, strain swi4, stronger effect = lower value 1 | locus YER155C, strain BEM2 (second series), stronger effect = lower value 1.04 | locus YER155C, strain BEM2, stronger effect = lower value 1.03 | locus YER167W, strain BCK2, stronger effect = lower value 1.02 | locus YFR010W, strain ubp6, stronger effect = lower value 0.993 | locus YGL078C, strain dbp3, stronger effect = lower value 1 | locus YGL086W, strain mad1, stronger effect = lower value 1.01 | locus YGL167C, strain pmr1, stronger effect = lower value 0.998 | locus YGL173C, strain kem1, stronger effect = lower value 0.987 | locus YGL227W, strain vid30, stronger effect = lower value 1.01 | locus YGL240W, strain doc1, stronger effect = lower value 0.995 | locus YGL248W, strain PDE1, stronger effect = lower value 1.02 | locus YGL253W, strain hxk2, stronger effect = lower value 1 | locus YGR078C, strain PAC10, stronger effect = lower value 1.04 | locus YGR135W, strain pre9, stronger effect = lower value 1.01 | locus YGR229C, strain SMI1, stronger effect = lower value 1.02 | locus YGR252W, strain gcn5, stronger effect = lower value 0.955 | locus YHR013C, strain ard1, stronger effect = lower value 1.02 | locus YHR027C, strain rpn1, stronger effect = lower value 1.02 | locus YHR030C, strain SLT2, stronger effect = lower value 1.02 | locus YHR079C, strain IRE1 (second series), stronger effect = lower value 1 | locus YHR094C, strain hxt1, stronger effect = lower value 0.998 | locus YHR129C, strain ARP1, stronger effect = lower value 1.02 | locus YHR142W, strain chs7, stronger effect = lower value 1.04 | locus YHR200W, strain rpn10, stronger effect = lower value 1 | locus YIL066C, strain RNR3, stronger effect = lower value 1.01 | locus YIL073C, strain SPO22, stronger effect = lower value 0.998 | locus YIL125W, strain kgd1, stronger effect = lower value 0.99 | locus YIR030C, strain dcg1, stronger effect = lower value 1.01 | locus YJL092W, strain hpr5, stronger effect = lower value 1.03 | locus YJL095W, strain BCK1 (second series), stronger effect = lower value 1.01 | locus YJL095W, strain BCK1, stronger effect = lower value 1.05 | locus YJL115W, strain asf1, stronger effect = lower value 0.994 | locus YJL129C, strain trk1, stronger effect = lower value 1.01 | locus YJL134W, strain LCB3, stronger effect = lower value 1.02 | locus YJL154C, strain vps35, stronger effect = lower value 1.02 | locus YJL164C, strain tpk1, stronger effect = lower value 0.996 | locus YJL166W, strain qcr8, stronger effect = lower value 0.997 | locus YJL168C, strain set2, stronger effect = lower value 1 | locus YJL187C, strain SWE1 (second series), stronger effect = lower value 1.02 | locus YJR043C, strain POL32, stronger effect = lower value 0.998
